Pf growth 96h: P. falciparum growth inhibition at 96 hours. Potency, µM (doses to about 28.7 µM), inactives show top-dose activity change, negative = inhibition, hits mostly inhibitors. 6.9% of 320,000 active. P. falciparum luciferase reporter growth, 96 h; active = well fitted inhibition curve with a large enough effect; inconclusive = small, poorly fitted or top-dose-only effect, or another doubt; inactive = no such curve, though single readings can be large or run the other way; also: potency is read from the fitted curve at half-maximal effect; % is scaled to controls: 0 for no effect and ±100 for the full control effect
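Erythrocytes infected with luciferase-expressing P. falciparum were dispensed at 2% hematocrit and 0.05% parasitemia (final), then incubated with compounds 96 hours at 37 C in 5% CO2. Luminescence after detection reagent addition reported growth.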
CHX counter: affects cycloheximide protein synthesis inhibition readout, counter-screen; cell reporter, cycloheximide protein synthesis inhibition counterscreen; max response, %; 12% of 300,000 active; in the data active = max response mostly above about 13%, no sharp cut-off; inactive = mostly below about 14%; also: read at 38.3 µM for the half of the compounds with a filed dose; 0% is about no effect
SARS PLP yeast: blocks SARS-CoV papain-like protease in a yeast assay | S. cerevisiae expressing SARS-CoV PLpro, growth rescue | Potency, µM (top dose mostly 32.9 µM), for the others: at the highest dose activity, positive = growth rescue, actives largely listed as activators | 0.19% of 330,000 active; also: potency is read from the fitted curve at half-maximal effect; 0% is about no effect; nearly all actives have a fitted effect of over 55% in size
Pf growth 48h: inhibits P. falciparum growth in the first generation, 48 h; P. falciparum luciferase growth in erythrocytes, 48 h; Potency, µM (top dose mostly 28.7 µM), for inactives: top-dose activity change, negative = inhibition, actives largely listed as inhibitors; 5.9% of 310,000 active; active = well fitted inhibition curve with a large enough effect; inconclusive = small, poorly fitted or top-dose-only effect, or another doubt; inactive = no such curve, though single readings can be large or run the other way; also: potency is read from the fitted curve at half-maximal effect; % is scaled to controls: 0 for no effect and ±100 for the full control effect
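Parasite viability was followed by luminescence of a genomically integrated firefly luciferase. Cultures held 0.1% parasitemia at 2% hematocrit (final), incubated under 5% CO2 at 37 C.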
Shiga inhibitor: blocks Shiga toxin action in Vero cells. Vero cells, Shiga toxin protein synthesis inhibition reporter. inhibition, % at 38.7 µM. 9.2% of 290,000 active. AID 2315; in the data active = inhibition mostly above about 28%, no sharp cut-off; inactive = mostly below about 43%; also: 0% is about no effect
NS1 function inh: influenza NS1 inhibition; Potency, µM (titrated, usually from 46.1 µM), inactives show at the highest dose activity, positive = more growth; AID 2326; 0.4% of 270,000 active; also: potency is read from the fitted curve at half-maximal effect; actives are rising curves; nearly all actives have a fitted effect of over 50% in size
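In this qHTS, NS1 from influenza A is expressed in budding yeast, where it slows growth. Cells are switched from glucose to 2% galactose medium (pH 6.0, -URA), treated with compound, and growth recovery is read at OD600.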
Flu NS1 inh: influenza NS1 function inhibition validation. shares compounds with NS1 function inh. influenza NS1 function cell assay, 15-point titration. AID 492980. 1,400 tested, under 10 active. activity change, negative = inhibition, % at 32.9 µM; also: 0% is about no effect
PR8 titer: influenza NS1 inhibitors: inhibition of influenza A/PR/8/34 replication | 30% of 95 active | AID 504647 | shares compounds with NS1 function inh | virus titer (log TCID50), log10 TCID50 at 5 µM | MDCK infected influenza A/PR/8/34, virus titer TCID50; hits give low values; call rule not given here
Numbers without * were called inactive; ? = inconclusive; · = not tested or not shown. Hits are enriched below; roughly 21% of the tested compounds scored in any of these assays. Unless noted, calls follow the shape of the full dose curve.

SMILES	Pf growth 96h	CHX counter	SARS PLP yeast	Pf growth 48h	Shiga inhibitor	NS1 function inh	Flu NS1 inh	others
CC(C)(C)N(Cc1ccccc1)C(=O)CCc1ccccc1	13.1µM*	-2.9	-0.7%	?	23.6	?	-32.6
CCOc1ccc(S(=O)(=O)NCC2CCCO2)c2ccccc12 (stereo not drawn)	347.6%	-2.0	-8.9%	26.7%	-2.1	-20.5%	·
Cc1cc2cc(CNC(=O)c3ccc(S(=O)(=O)N(C)C)cc3)ccc2n1C	?	-1.9	3.2%	?	-11.2	11.2µM*	25.4
Cc1sc2nc(CN(Cc3cccs3)C(=O)NC3CCCCC3)[nH]c(=O)c2c1C	-3.9%	1.9	-9.8%	?	-17.5	0.447µM*	?
COc1ccc(-c2nc(=S)c3c([nH]2)Oc2ccc(C)cc2C3)cc1O	?	-4.0	13.1%	-1.4%	6.7	10µM*	-5.7
Cn1nc(C(=O)Nc2cccc(C(=O)NC3CC3)c2)c2ccccc2c1=O	16.4%	·	-0.3%	-3.9%	·	·	·
O=C(CCSc1ccccc1)Nc1nc2c(s1)COc1ccccc1-2	12.6%	-0.9	-7.3%	4.6%	12.2	3.1%	·
CCOC(=O)CCNC(=O)N1CCCC(CCC(=O)N(C)CCc2ccccn2)C1 (stereo not drawn)	5.1%	1.5	0.1%	26.8%	-3.9	-1.2%	·
Cc1cc(C)nc(Nc2n[nH]c(COc3ccc4ccccc4c3)n2)n1	10.5%	-3.8	4.4%	-5.0%	-9.0	2µM*	15.4
CCCN1CCC(NC(=O)Nc2ccc(Br)cc2)CC1	10.4%	-2.2	-3.6%	?	2.6	-2.6%	·
Cc1nnc(NC2(C(F)(F)F)C(=O)Nc3c2c(=O)n(C)c(=O)n3C)s1 (stereo not drawn)	?	-1.1	5.5%	12.9%	12.6	?	8.6
COc1ccc(-n2c(Cc3cccn3C)nnc2SCC(=O)Nc2ccc(F)cc2)cc1	?	5.9	7.3%	?	9.1	?	8.0
Cc1cc(NC(=O)CSCC(=O)Nc2cccc(S(=O)(=O)N3CCCCCC3)c2)no1	-20.8%	·	-0.5%	?	·	·	·
COCCNC(=O)c1cn(C)c2ccc(S(=O)(=O)N3CCCC3)cc2c1=O	-17.1%	-3.2	-0.5%	13.3%	-4.3	15.4%	·
CC(C)(C)OC(=O)N1CCCC(C(=O)Nc2cccc(C(=O)N3CCCC3)c2)C1 (stereo not drawn)	·	·	7.7%	·	·	·	·
CCOc1ccc2c(c1)c1nnc(SCC(=O)NC3CC3)nc1n2C	?	-4.8	-0.2%	-14.1%	21.4	4.1%	·
Cc1ccc(S(=O)(=O)N2CCOCC2)cc1NC(=O)COc1cccc(-n2cnnn2)c1	?	·	3.8%	?	·	·	·
CC1=C(C#N)c2nc(N)c(C#N)c(C)c2/C1=C\c1ccc(C)cc1	?	-1.9	3.9%	?	-2.2	12.6µM*	?
CCOC(=O)C1CCN(C(=O)CS(=O)Cc2nc(-c3ccc(C)cc3)oc2C)CC1 (stereo not drawn)	34.3%	-1.5	10.3%	·	-7.1	11.2µM*	-0.2	PR8 titer=8
COc1cccc(C2=NOC(C(=O)Nc3cccc(C(C)=O)c3)C2)c1 (stereo not drawn)	7.4%	4.4	-11.5%	-5.9%	-8.0	2.82µM*	0.0
Cc1nn(CC(=O)Nc2ccc3c(c2)nc2n3CCOC2)c(=O)c2ccccc12	34.8%	2.5	6.6%	·	-6.5	-0.6%	·
CCNC(=O)C1CC(=O)N(CCCc2ccccc2)C(=Nc2ccccc2)S1 (stereo not drawn)	?	-2.6	-1.3%	?	16.4	-13.6%	·
CCOc1cnc(C(=O)NNC(=O)C(Br)C(C)C)o1 (stereo not drawn)	16.9%	-4.2	2.9%	-5.9%	-8.3	·	·
O=C(N/N=C/c1cn(Cc2ccccc2)c2ccccc12)c1cc(O)cc(O)c1	?	-3.2	3.9%	?	-7.6	14.1µM*	-2.5
COc1ccccc1NC(=O)NCC1(N(C)C)CCCCC1	32.4%	-3.2	3.5%	15.3%	-10.0	?	-22.6
SMILES	Pf growth 96h	CHX counter	SARS PLP yeast	Pf growth 48h	Shiga inhibitor	NS1 function inh	Flu NS1 inh	others
O=C1OC(c2ccccc2)/C(=C(/O)c2ccc(Cl)cc2)C1=O (stereo not drawn)	-27.0%	13.1	16.3%	·	11.8	-1.5%	·
COc1ccc(Cl)cc1-c1nc(-c2ccncc2)no1	0.7%	1.7	-9.7%	9.4%	21.0	18.1%	·
COc1ccc(C)cc1S(=O)(=O)N(C)CC(=O)NC1CC1	?	-2.7	-9.5%	·	-23.2	2.0%	·
C[C@H](O)c1[nH]c2cc(F)ccc2c1[C@H](C)O	?	0.5	0.8%	?	-0.6	13.9%	·
CCN1CCN(c2oc(-c3ccc(OC)cc3)nc2C#N)CC1	·	·	·	·	·	-10.1%	·
CCn1c2ccccc2c2cc(/C=N/NC(=O)c3cc(O)cc(O)c3)ccc21	15.4%	4.1	-0.6%	?	6.4	-8.2%	·
C[C@H](NC(=O)c1nc[nH]c1C(=O)N[C@@H](Cc1ccccc1)C(=O)OCc1ccccc1)C(=O)OCc1ccccc1	?	0.8	4.0%	?	-2.9	7.94µM*	16.9
Cn1c(SCC(=O)c2ccccc2)nnc1-c1cccs1	1.2%	25.3*	-1.7%	-0.5%	86.3*	?	-25.0
FC(F)(F)c1cccc(NC(=S)N2CCN(c3cccc(C(F)(F)F)c3)CC2)c1	5.86µM*	-5.7	4.8%	-3.7%	32.1	?	30.8
CC1Cc2cc(S(=O)(=O)N3CCN(c4ccccc4F)CC3)ccc2N1C(=O)C1CC1 (stereo not drawn)	?	-1.2	-5.3%	7.7%	-8.2	7.8%	·
COc1ccccc1C(=O)Nc1nnc(S(=O)(=O)N2CCC(C)CC2)s1	?	-1.5	-4.4%	28.0%	4.8	16.9%	·
CNc1cnn(-c2ccc(C)cc2)c(=O)c1Sc1ccc(C)cc1	-22.8%	-4.9	0.2%	-1.6%	-4.5	-3.8%	·
CC(=O)Nc1sc(NC(=O)c2ccccc2)nc1-c1cccs1	-28.4%	20.8	-5.0%	-2.9%	13.7	-8.2%	·
COc1ccc(CCNC(=O)CCS(=O)(=O)c2ccc3c(c2)NC(=O)CO3)cc1OC	-41.0%	-2.9	-2.9%	?	-2.9	-4.0%	·
COc1ccc(-n2cnc3cc([N+](=O)[O-])ccc32)cc1	?	9.8	-0.6%	4.1%	50.8	-0.9%	·
CCC(C)[C@H](NC(=O)NCc1cccc(OC)c1)C(=O)OC (stereo partly drawn)	21.4%	3.3	13.3%	47.6%	28.6	2.24µM*	-8.9

Screening data deposited in PubChem BioAssay by National Center for Advancing Translational Sciences (NCATS).
